From PubChem BioAssay (EPA / NIEHS)
Calls of active or inactive are those of the source. Rule for the calls: active = hit-call score of the fitted dose curve at least 0.9, where 1 is the maximum; inactive = score below 0.9.

Each compound was assayed on ATP-citrate lyase (ACLY), ACLY (gene 47) (assay: LTEA_HepaRG_ACLY: Life Technologies and Expression Analysis (LTEA) Assay for ATP-citrate lyase (ACLY) using HepaRG (AID 2283466)). Conditions: mRNA level, 48 h; actives raise or lower the signal.
Method: LTEA_HepaRG is a cell based, multiplexed-readout assay that uses HepaRG, a human liver cell line, with measurements taken at 48 hours after chemical dosing on a 96-well plate.LTEA_HepaRG_ACLY is one of 102 assay component(s) measured in the LTEA HepaRG cell culture assay. It is a marker of Steatosis.Data from the assay component LTEA_HepaRG_ACLY was analyzed into 1 endpoint. This assay endpoint, LTEA_HepaRG_ACLY, was analyzed with bidirectional fitting relative to DMSO as the negative control and baseline of activity. Using a type of inducible reporter, measures of mRNA induction for gain or loss-of-signal activity can be used to understand regulation of transcription factor activity. To generalize the intended target to other relatable targets, this assay endpoint is annotated to the lyase intended target family, where the subfamily is steatosis.
A total of 1060 chemcials from the ToxCast library were tested in eight-point concentration-response experiments. Cell culture and cytotoxicity assays were conducted at Thermo Fisher Scientific's Custom Services facility (Madison, WI). A single lot of human HepaRG cells (Thermo Fisher Scientific, Frederick, MD) was used for the cell culture experiments. 96-well format collagen type I coated plates of human HepaRG cells were prepared using established methods. Briefly, cryopreserved HepaRG cells were thawed, plated at a density of approximately 100,000 cells/well in HepaRG Thaw, Plate, and General Purpose media (HPRG770, Thermo Fisher Scientific), and incubated for 48 hours. 0.5% DMSO was selected as vehicle control to balance the requisite need of DMSO in HepaRG cultures to maintain differentiation (for example, baseline metabolism, proportions of hepatocytes vs. cholangiocytes), while enabling further hepatic receptor pathway activation (for example, PXR and CAR) in response to chemical exposure. 48 hours after plating, the culture medium was replaced with HepaRG Serum-Free Incudtion Media. Cells were exposed to each test chemical in duplicate and maintained in CO2 incubators for another 48 hours. Chemical plates were thawed to room temperature and 200x concentrations of treatment groups were prepared. 8-point conentration-reponse curves were made with the highest exposure at 100 uM, followed by half-log dilutions, all in 0.5% DMSO. Each test plate contained variouse controls, induction positive controls (1mM phenobarbital), cytotoxicity positive controls ([…] aflatoxin B1), vehicle controls (0.5% DMSO), and total lysis controls (0.5% DMSO). Cell morphology images were taken using an Essen IncuCyte FLR automated microscope, with six 96-well plates imaged in about 24 minutes. Images were captured and exported and JPEG files. Spent culture media was transfered to black-well plates for the LDH assay, and remaining media was sorted at -80 C for later use. Cells were treated with RLT buffer and frozen until shipped for gene expression analysis. Total RNA was isolated from the cell suspension in 75 uL of Buffer RLT (Qiagen, Germantown, MD 20874) by Quintiles/Expression Analysis (Durham, NC) using a custom isolation procedure. Total RNA from each plate well was transferred to a preamplification plate. Fluidigm's 96.96 Dynamic ArrayTM (Fluidigm, Amsterdam, the Netherlands) technology was used for gene expression analyses by quantitative reverse transcription polymerase chain reaction (qRT-PCR, performed by Quintiles/Expression Analysis, Durham, NC)89. Standard TaqManTM Assays (Applied Biosystems/ThermoFisher Scientific, Foster City, CA) were used to assess the expression of 93 genes selected based on their selectivity and sensitivity to important hepatic receptors known to be modulated by environmental chemicals; importance in human hepatocyte functionality; and hepatotoxicity. […]

Row | Compound | outcome | AC50
1 | Cc1ccc2oc(CN(Cc3ccccc3)C(=O)Nc3c(F)cc(F)cc3F)c(-c3ccc(Cl)cc3)c2c1 | inactive | –
2 | CCCCOC(=O)c1ccc(O)cc1 | inactive | –
3 | CCOC(=O)O[C@H](C)OC(=O)c1ccc2c(c1)cc(C(=O)NC1CCN(C(C)C)CC1)n2Cc1cc(-c2ccc(Cl)s2)on1 | inactive | –
4 | CCCOC(=O)c1cc(O)c(O)c(O)c1 | inactive | –
5 | O=C(Nc1ccc(Cl)cc1)Nc1ccc(Cl)c(Cl)c1 | – | 17.5 µM (active)
6 | O=C(O)Cc1cc(I)c(Oc2ccc(O)c(I)c2)c(I)c1 | inactive | –
7 | Cc1oc2c(NC(=O)c3c(Cl)cccc3Cl)cccc2c1C(C)(C)O | – | 29.6 µM (active)
8 | CCCC(=O)OCCC(C)C | inactive | –
9 | Oc1ccc2ccccc2c1 | inactive | –
10 | CN1C(=O)CC[C@H]1c1cccnc1 | inactive | –
11 | Cc1occc1C(=O)Nc1ccc(C(=O)N2CCC(F)(F)/C(=C\C(=O)N3CCC(N4CCCCC4)CC3)c3ccccc32)cc1 | – | 53.2 µM (active)
12 | CC1=CC(=O)/C(=C(/C)O)C(=O)O1 | inactive | –
13 | Clc1ccccc1C(c1ccccc1)(c1ccccc1)n1ccnc1 | – | 8.91 µM (active)
14 | CN(C)c1ccc(C(=C2C=CC(=[N+](C)C)C=C2)c2ccc(N(C)C)cc2)cc1 | – | 12.5 µM (active)
15 | CC(O)CC(C)(C)O (stereo not given) | inactive | –
16 | NCc1cccc(C2CCN(C(=O)c3ccc(C#Cc4ccccc4F)o3)CC2)c1 | inactive | –
17 | Cc1cccc2ccccc12 | inactive | –
18 | CN1C(=O)N(c2ccccc2Br)Cc2cnc(Nc3ccc4c(c3)OCC(CO)O4)nc21 (stereo not given) | – | 50 µM (active)
19 | O=C(O)c1ccccc1C(=O)OCc1ccccc1 | inactive | –
20 | CN(C)C(=O)C1(N2CCCCC2)CCN(CC[C@@]2(c3ccc(Cl)c(Cl)c3)CN(C(=O)c3ccccc3)CCO2)CC1 | – | 47.2 µM (active)

Row | Compound | outcome | AC50
21 | CO[C@H]1/C=C/O[C@@]2(C)Oc3c(C)c(O)c4c(O)c(c(/C=N/N5CCN(C)CC5)c(O)c4c3C2=O)NC(=O)/C(C)=C\C=C\[C@H](C)[C@H](O)[C@@H](C)[C@@H](O)[C@@H](C)[C@H](OC(C)=O)[C@@H]1C | inactive | –
22 | Cc1ncc(CO)c(CO)c1O | inactive | –
23 | CC1(C)NC(=O)N(c2ccc([N+](=O)[O-])c(C(F)(F)F)c2)C1=O | – | 76.5 µM (active)
24 | CC(C)(C)c1csc(-c2cc3cc(OCc4ccccc4CC(=O)O)ccc3o2)n1 | – | 87.4 µM (active)
25 | O=CCCCC=O | inactive | –
26 | COCC(C)OCC(C)OCC(C)O (stereo not given) | inactive | –
27 | CC[C@H](NC(=O)c1cc(F)ccc1NS(=O)(=O)c1cccc2cccnc12)c1ccccc1 | inactive | –
28 | CC(=O)N1CCN(c2ccc(OC[C@H]3CO[C@](Cn4ccnc4)(c4ccc(Cl)cc4Cl)O3)cc2)CC1 | – | 1.23 µM (active)
29 | CCCCCc1ccc(N)cc1 | inactive | –
30 | Clc1cc(Cl)c2c(c1)N=C1CCCCCN1C2 | inactive | –
31 | CCN(Cc1cccnc1)C(=O)c1cccc(Cl)c1[C@]1(C)C(=O)N(Cc2ccc(OC)cc2OC)c2ccc(Cl)cc21 | – | 16.9 µM (active)
32 | CCCCCCCCN(C)CCCCCCCC | inactive | –
33 | CC(C)(O)c1ccc(CNC(=O)c2cccnc2Oc2ccc3nonc3c2)cc1 | inactive | –
34 | O=C(OCCCCCCOC(=O)c1ccccc1)c1ccccc1 | inactive | –
35 | O=C1CCC(C2CCCCC2)CC1 | inactive | –
36 | Cc1cn([C@H]2C[C@H](N=[N+]=[N-])[C@@H](CO)O2)c(=O)[nH]c1=O | inactive | –
37 | c1ccc2n[nH]nc2c1 | inactive | –
38 | CC/C(=C(/CC)c1ccc(O)cc1)c1ccc(O)cc1 | – | 50 µM (active)
39 | OCCO | inactive | –
40 | NC(=O)c1nc(-c2cccc(-c3cc(F)ccc3OCC(F)(F)C(F)(F)F)c2)n[nH]1 | inactive | –
